Several values for one entry are separate records, joined by “and”; a condition that tells them apart may be missing. Equal values may be shown once. Results filed as inconclusive are left out. A call without a number means that no potency is given here. Activity calls are given as the source filed them. The call rests on the fitted dose curve; in most records, active means well fitted curve in the direction sought with a large enough effect in the repeat runs; inconclusive means weak or mixed curves; inactive means no such curve, though single readings can be large; an effect the other way counts as inactive or inconclusive.
Assays:
[1] = qHTS RealTime-Glo MT Cell Viability Assay in HepG2 cells - 8 hour (AID 1224873); further: nearly all actives have a fitted effect of over 55% in size; further: potency means the concentration at half of the fitted maximal effect
How it was run: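 HepG2 cells (600/well) mixed with RealTime-Glo MT reagent, settled 5 h at 37 C/5% CO2 before compound addition. Nonlytic NanoLuc luminescence from viable-cell prosubstrate reduction read repeatedly during 40 h treatment at 37 C.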

[2] = A CellTox Green Cytotoxicity Assay to monitor cytotoxicity in HEK293 cells - 24 hour (AID 1224875); further: nearly all actives have a fitted effect of over 45% in size; further: potency means the concentration at half of the fitted maximal effect
How it was run: (§1)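 Real-time, in one plate: 600 HEK293 cells/well with dead-cell DNA dye, pinned compound after 5 h, 37 C incubation over 40 h; viable cells give no appreciable fluorescence.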

[3] = A CellTox Green Cytotoxicity Assay to monitor cytotoxicity in HepG2 cells - 16 hour (AID 1224876); further: nearly all actives have a fitted effect of over 45% in size; further: potency means the concentration at half of the fitted maximal effect
How it was run: (§2)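 Cytotoxicity was tracked as dead-cell DNA fluorescence in HepG2 cells treated with test compounds at 37 C; each time-point value comes from one kinetic series spanning 0, 8, 16, 24, 32 and 40 h.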

[4] = qHTS RealTime-Glo MT Cell Viability Assay in HepG2 cells - 32 hour (AID 1224877); further: nearly all actives have a fitted effect of over 55% in size; further: potency means the concentration at half of the fitted maximal effect
How it was run: (§3)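 Luminescence read-out: viable HepG2 cells reduce a prosubstrate to a NanoLuc substrate, giving a signal proportional to live cell number. Reads taken at 0, 8, 16, 24, 32 and 40 h of compound exposure at 37 C.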

[5] = A CellTox Green Cytotoxicity Assay to monitor cytotoxicity in HepG2 cells - 24 hour (AID 1224878); further: nearly all actives have a fitted effect of over 45% in size; further: potency means the concentration at half of the fitted maximal effect
How it was run: as §2

[6] = A CellTox Green Cytotoxicity Assay to monitor cytotoxicity in HepG2 cells - 40 hour (AID 1224879); further: nearly all actives have a fitted effect of over 40% in size; further: potency means the concentration at half of the fitted maximal effect
How it was run: as §2

[7] = qHTS RealTime-Glo MT Cell Viability Assay in HEK293 cells - 0 hour (AID 1224880); further: top concentration of the series differs between compounds; nearly all actives have a fitted effect of over 45% in size
How it was run: (§4)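 Kinetic, non-lysing viability readout. Seed HEK293 (600/well) with reagent, incubate 5 h at 37 C/5% CO2, pin 23 nL compound in DMSO, incubate at 37 C, read luminescence at 0, 8, 16, 24, 32, 40 h.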

[8] = A CellTox Green Cytotoxicity Assay to monitor cytotoxicity in HepG2 cells - 0 hour (AID 1224882); further: nearly all actives have a fitted effect of over 35% in size; further: potency means the concentration at half of the fitted maximal effect
How it was run: as §2

[9] = A CellTox Green Cytotoxicity Assay to monitor cytotoxicity in HepG2 cells - 32 hour (AID 1224883); further: nearly all actives have a fitted effect of over 50% in size; further: potency means the concentration at half of the fitted maximal effect
How it was run: as §2

[10] = A CellTox Green Cytotoxicity Assay to monitor cytotoxicity in HEK293 cells - 8 hour (AID 1224884); further: nearly all actives have a fitted effect of over 35% in size; further: potency means the concentration at half of the fitted maximal effect
How it was run: as §1

[11] = qHTS RealTime-Glo MT Cell Viability Assay in HepG2 cells - 16 hour (AID 1224885); further: nearly all actives have a fitted effect of over 50% in size; further: potency means the concentration at half of the fitted maximal effect
How it was run: as §3

[12] = A CellTox Green Cytotoxicity Assay to monitor cytotoxicity in HEK293 cells - 16 hour (AID 1224888); further: nearly all actives have a fitted effect of over 35% in size; further: potency means the concentration at half of the fitted maximal effect
How it was run: as §1

[13] = qHTS RealTime-Glo MT Cell Viability Assay in HepG2 cells - 0 hour (AID 1224889); further: nearly all actives have a fitted effect of over 50% in size
How it was run: as §3

[14] = A CellTox Green Cytotoxicity Assay to monitor cytotoxicity in HepG2 cells - 8 hour (AID 1224890); further: nearly all actives have a fitted effect of over 45% in size; further: potency means the concentration at half of the fitted maximal effect
How it was run: as §2

[15] = qHTS assay to identify small molecule antagonists of the estrogen receptor alpha (ER-alpha) signaling pathway using the BG1 cell line in the presence of 0.1 nM 17-beta-estradiol - cell viability counter screen (AID 1259241); further: nearly all actives have a fitted effect of over 40% in size; further: potency means the concentration at half of the fitted maximal effect
How it was run: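 Live-cell protease activity (CellTiter-Fluor fluorescence, 30 min) was read in the same wells after VM7Luc4E2 cells had been exposed to compounds with 0.1 nM 17beta-estradiol for 22 hr at 37C.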

[16] = qHTS assay to identify small molecule antagonists of the androgen receptor (AR) signaling pathway using the MDA cell line in the presence of 0.5 nM R1881 - cell viability counter screen (AID 1259242); further: nearly all actives have a fitted effect of over 45% in size; further: potency means the concentration at half of the fitted maximal effect
How it was run: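 Cells seeded at 3,000/well and allowed 5 hr at 37C, 0% CO2 before compound transfer and R1881 (0.5 nM final) addition; 16 hr later, live-cell protease fluorescence indicated cytotoxicity.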

[17] = A CellTox Green Cytotoxicity Assay to monitor cytotoxicity in HEK293 cells - 32 hour (AID 1224881); further: nearly all actives have a fitted effect of over 40% in size; further: potency means the concentration at half of the fitted maximal effect
How it was run: as §1

[18] = qHTS RealTime-Glo MT Cell Viability Assay in HEK293 cells - 24 hour (AID 1224886); further: nearly all actives have a fitted effect of over 50% in size; further: potency means the concentration at half of the fitted maximal effect
How it was run: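 Nonlytic real-time viability readout: viable cells convert prosubstrate to NanoLuc substrate, giving luminescence proportional to live cell number. HEK293, 600 cells/well, compound added after 5 h, continuous culture at 37 C.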

[19] = qHTS RealTime-Glo MT Cell Viability Assay in HEK293 cells - 8 hour (AID 1224887); further: nearly all actives have a fitted effect of over 50% in size; further: potency means the concentration at half of the fitted maximal effect
How it was run: as §4

## C[Si](Cl)(c1ccccc1)c1ccccc1
[1]
  Potency: inactive
[2]
  Potency: inactive
[3]
  Potency: inactive
[4]
  Potency: inactive
[5]
  Potency: inactive
[6]
  Potency: inactive
[7]
  Potency: inactive
[8]
  Potency: inactive
[9]
  Potency: inactive
[10]
  Potency: inactive
[11]
  Potency: inactive
[12]
  Potency: inactive
[13]
  Potency: inactive
[14]
  Potency: inactive
[15]
  Potency: inactive
[16]
  Potency: inactive

## C#CC1(O)CC[C@H]2[C@@H]3CCC4=CCCC[C@@H]4[C@H]3CC[C@@]21C (stereo not given in full)
[1]
  Potency: 21.3 µM (active)
[2]
  Potency: 21.9 µM (active) and 21.3 µM (active)
[3]
  Potency: 34.7 µM (active) and 19 µM (active)
[5]
  Potency: 34.7 µM (active) and 19 µM (active)
[6]
  Potency: 38.9 µM (active) and 21.3 µM (active)
[7]
  Potency: inactive
[17]
  Potency: 24.5 µM (active) and 21.3 µM (active)
[8]
  Potency: inactive
[9]
  Potency: 34.7 µM (active) and 19 µM (active)
[10]
  Potency: 17.4 µM (active) and 23.9 µM (active)
[11]
  Potency: 23.9 µM (active)
[18]
  Potency: 17.4 µM (active) and 16.9 µM (active)
[19]
  Potency: 21.3 µM (active)
[12]
  Potency: 24.5 µM (active) and 21.3 µM (active)
[13]
  Potency: inactive
[14]
  Potency: 24.5 µM (active) and 21.3 µM (active)
[15]
  Potency: inactive

## O=C(O)Cc1ccccc1Nc1c(Cl)cccc1Cl
[1]
  Potency: inactive
[2]
  Potency: inactive
[3]
  Potency: inactive
[4]
  Potency: inactive
[5]
  Potency: inactive
[7]
  Potency: inactive
[17]
  Potency: inactive
[8]
  Potency: inactive
[9]
  Potency: inactive
[10]
  Potency: inactive
[11]
  Potency: inactive
[18]
  Potency: inactive
[19]
  Potency: inactive
[12]
  Potency: inactive
[13]
  Potency: inactive
[14]
  Potency: inactive
[15]
  Potency: inactive
[16]
  Potency: inactive

## O=[N+]([O-])c1ccc(O)cc1C(F)(F)F
[1]
  Potency: inactive
[2]
  Potency: inactive
[3]
  Potency: inactive
[7]
  Potency: inactive
[17]
  Potency: inactive
[8]
  Potency: inactive
[9]
  Potency: inactive
[10]
  Potency: inactive
[11]
  Potency: inactive
[19]
  Potency: inactive
[12]
  Potency: inactive
[14]
  Potency: inactive
[15]
  Potency: 48.6 µM (active)
[16]
  Potency: 27.3 µM (active)

## CC1(C)[C@@H](O)CC[C@]2(C)[C@H]3C(=O)C=C4[C@@H]5C[C@@](C)(C(=O)O)CC[C@]5(C)CC[C@@]4(C)[C@]3(C)CC[C@@H]12
[1]
  Potency: inactive
[2]
  Potency: inactive
[3]
  Potency: inactive
[4]
  Potency: inactive
[7]
  Potency: inactive
[17]
  Potency: inactive
[8]
  Potency: inactive
[11]
  Potency: inactive
[18]
  Potency: inactive
[19]
  Potency: inactive
[12]
  Potency: inactive
[13]
  Potency: inactive
[14]
  Potency: inactive
[15]
  Potency: inactive
[16]
  Potency: inactive

## Cc1cc(C(C#N)c2ccc(Cl)cc2)c(Cl)cc1NC(=O)c1cc(I)cc(I)c1O (stereo not given)
[1]
  Potency: inactive
[2]
  Potency: inactive
[3]
  Potency: inactive
[4]
  Potency: inactive
[5]
  Potency: inactive
[7]
  Potency: inactive
[17]
  Potency: inactive
[8]
  Potency: inactive
[9]
  Potency: inactive
[10]
  Potency: inactive
[11]
  Potency: inactive
[18]
  Potency: inactive
[19]
  Potency: inactive
[12]
  Potency: inactive
[13]
  Potency: inactive
[14]
  Potency: inactive
[15]
  Potency: inactive

## C/C=C/C=C/COC(=O)C(C)C
[1]
  Potency: inactive
[2]
  Potency: inactive
[3]
  Potency: inactive
[6]
  Potency: 43.6 µM (active)
[7]
  Potency: inactive
[8]
  Potency: inactive
[9]
  Potency: 38.9 µM (active)
[10]
  Potency: inactive
[11]
  Potency: inactive
[12]
  Potency: inactive
[13]
  Potency: inactive
[14]
  Potency: inactive
[15]
  Potency: inactive
[16]
  Potency: inactive

## C1CCC(SSC2CCCCC2)CC1
[1]
  Potency: inactive
[2]
  Potency: inactive
[3]
  Potency: inactive
[5]
  Potency: inactive
[7]
  Potency: inactive
[17]
  Potency: inactive
[8]
  Potency: inactive
[9]
  Potency: inactive
[11]
  Potency: inactive
[19]
  Potency: inactive
[12]
  Potency: inactive
[13]
  Potency: inactive
[14]
  Potency: inactive
[15]
  Potency: inactive
[16]
  Potency: inactive

## CCCC(=O)OCCc1ccccc1
[1]
  Potency: inactive
[2]
  Potency: 43.6 µM (active)
[3]
  Potency: 43.6 µM (active)
[4]
  Potency: inactive
[6]
  Potency: 49 µM (active)
[7]
  Potency: inactive
[17]
  Potency: 49 µM (active)
[8]
  Potency: 38.9 µM (active)
[9]
  Potency: 43.6 µM (active)
[10]
  Potency: 38.9 µM (active)
[11]
  Potency: inactive
[18]
  Potency: inactive
[19]
  Potency: inactive
[12]
  Potency: 43.6 µM (active)
[13]
  Potency: inactive
[14]
  Potency: 43.6 µM (active)
[15]
  Potency: inactive

## CCCC[P+](C)(CCCC)CCCC
[1]
  Potency: inactive
[2]
  Potency: inactive
[3]
  Potency: inactive
[5]
  Potency: inactive
[7]
  Potency: inactive
[17]
  Potency: inactive
[8]
  Potency: inactive
[9]
  Potency: inactive
[10]
  Potency: inactive
[11]
  Potency: inactive
[19]
  Potency: inactive
[12]
  Potency: inactive
[13]
  Potency: inactive
[14]
  Potency: inactive
[15]
  Potency: inactive
[16]
  Potency: inactive

## O=C1c2ccccc2C(=O)N1SC1CCCCC1
[1]
  Potency: 38.9 µM (active)
[2]
  Potency: 13.8 µM (active) and 34.7 µM (active)
[3]
  Potency: 43.6 µM (active)
[4]
  Potency: 43.6 µM (active)
[5]
  Potency: 21.9 µM (active)
[7]
  Potency: inactive
[17]
  Potency: 12.3 µM (active) and 24.5 µM (active)
[8]
  Potency: inactive
[9]
  Potency: 24.5 µM (active)
[10]
  Potency: inactive
[11]
  Potency: 38.9 µM (active)
[19]
  Potency: 38.9 µM (active)
[12]
  Potency: 43.6 µM (active)
[15]
  Potency: inactive
[16]
  Potency: inactive

## CCN(CC)c1ccc2c(-c3ccc(S(=O)(=O)O)cc3S(=O)(=O)[O-])c3ccc(=[N+](CC)CC)cc-3oc2c1
[1]
  Potency: inactive
[2]
  Potency: inactive
[3]
  Potency: inactive
[6]
  Potency: inactive
[7]
  Potency: inactive
[17]
  Potency: inactive
[8]
  Potency: inactive
[9]
  Potency: inactive
[10]
  Potency: inactive
[11]
  Potency: inactive
[18]
  Potency: inactive
[19]
  Potency: inactive
[12]
  Potency: inactive
[13]
  Potency: inactive
[14]
  Potency: inactive
[15]
  Potency: 12.6 µM (active)
[16]
  Potency: 25.1 µM (active)

## Cc1ccc(-c2ccccc2)cc1
[1]
  Potency: inactive
[2]
  Potency: inactive
[3]
  Potency: 49 µM (active)
[4]
  Potency: inactive
[5]
  Potency: 43.6 µM (active)
[6]
  Potency: 43.6 µM (active)
[7]
  Potency: inactive
[17]
  Potency: inactive
[8]
  Potency: inactive
[9]
  Potency: 43.6 µM (active)
[11]
  Potency: inactive
[19]
  Potency: inactive
[12]
  Potency: inactive
[13]
  Potency: inactive
[14]
  Potency: 49 µM (active)
[15]
  Potency: inactive
[16]
  Potency: inactive

## CCC(=O)C(=O)CC
[1]
  Potency: inactive
[2]
  Potency: inactive
[3]
  Potency: inactive
[4]
  Potency: inactive
[6]
  Potency: inactive
[7]
  Potency: inactive
[17]
  Potency: inactive
[8]
  Potency: inactive
[9]
  Potency: inactive
[10]
  Potency: inactive
[11]
  Potency: inactive
[19]
  Potency: inactive
[12]
  Potency: inactive
[13]
  Potency: inactive
[14]
  Potency: inactive
[15]
  Potency: inactive
[16]
  Potency: inactive

Source: PubChem BioAssay (Tox21)
